Data on 47 compounds can be found in PubChem BioAssay AID1851 (National Center for Advancing Translational Sciences (NCATS), 2009).

Molecules are shown by their SMILES. Several values for one entry are separate records, joined by “and”; a condition that tells them apart may be missing. Equal values may be shown once. Among all 16,000 compounds or so, about 4,000 (25%) were called active. Not shown: some 26% with an inconclusive outcome. Only a sample is shown. Unmarked numbers belong to inactive results. Calls come from the whole dose curve; as a rule, active = well fitted curve in the direction sought with a large enough effect; inconclusive = small, poorly fitted or top-dose-only effect, or effect the other way; inactive = no such curve, though single readings can be large or run the other way.
% is set by controls: 0 for no effect and ±100 for the full control effect.

Sequence of Cytochrome P450 2C9 (Homo sapiens) (P11712 whole entry, looked up): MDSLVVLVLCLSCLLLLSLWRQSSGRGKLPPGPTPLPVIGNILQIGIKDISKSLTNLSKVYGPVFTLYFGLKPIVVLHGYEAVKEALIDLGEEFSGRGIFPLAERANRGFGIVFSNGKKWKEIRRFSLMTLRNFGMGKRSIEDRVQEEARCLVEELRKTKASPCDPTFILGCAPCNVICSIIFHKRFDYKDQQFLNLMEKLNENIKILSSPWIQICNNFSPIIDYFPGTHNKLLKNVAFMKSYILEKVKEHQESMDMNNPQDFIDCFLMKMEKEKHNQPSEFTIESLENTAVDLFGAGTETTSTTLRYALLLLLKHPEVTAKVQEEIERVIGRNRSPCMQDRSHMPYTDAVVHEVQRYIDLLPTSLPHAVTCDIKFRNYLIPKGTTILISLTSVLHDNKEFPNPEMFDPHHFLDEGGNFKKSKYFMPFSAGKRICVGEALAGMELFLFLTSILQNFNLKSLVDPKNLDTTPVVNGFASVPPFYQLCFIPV

The experiment has as its target Cytochrome P450 2C9 (Homo sapiens) (UniProt P11712). The experiment can be described thus: Cytochrome panel assay with activity outcomes. The note with it: recombinant CYP, pro-luciferin dealkylation, luminescence, p450-cyp2c9; series mostly up to 57.1 µM; activity, negative = inhibition: at the top concentration.
Turning to `COc1ccc(CC(=O)NCCN2CCCC2)cc1`, the “activity, negative = inhibition” value is 8.79%.
For `O=C(NCCc1ccc(Cl)cc1)Nc1cccc(Cl)c1`, the half-maximal activity concentration (AC50) is 3.98 µM (active).
For `CC(C)CC(=O)Nc1sc2c(c1C#N)CC(C)(C)NC2(C)C`, the AC50 result is “inactive”.
On to `Fc1cccc(F)c1C(Nc1nncs1)Nc1nncs1`, for which the “activity, negative = inhibition” value was -6.71% [at 11.4 µM].
Still for that read-out and setting: next, `CO[C@@H]1COC(=O)C/C=C\[C@H](C)[C@@H](NS(=O)(=O)c2ccc(C)cc2)COC(=O)C/C=C\[C@@H]1C`: -12.8% [at 11.4 µM] and 11% [at 11.4 µM]; `C#CCCCO/N=C1/C[C@@H](O)[C@@H](O)[C@@H]2[C@@H]3C(=O)N(Cc4ccccc4)C(=O)[C@H]3CC[C@@H]12`: -2.53% [at 11.4 µM].
As to `CCCC[C@@H]1C[C@H]1C(NC(=O)c1cccs1)c1ccccc1C(F)(F)F` (some centres not stated), the AC50 was 1 µM (active).
Take `Cc1ccccc1C(C(=O)NCc1ccccc1)N(Cc1ccco1)C(=O)c1ccccn1` (configuration not stated): the half-maximal activity concentration (AC50) is 10 µM (active).
Take `COc1cc(OC)cc(C(=O)NCC(=O)OC2CCOC2=O)c1` (configuration not stated): the “activity, negative = inhibition” value is -19.6%.
Still for that read-out and setting: the result for `O=C(NCCN1CCN(C(=O)c2cc3ccccc3oc2=O)CC1)c1cc2ccccc2oc1=O` reads -15.3%; that for `C1CCC(N=C(NC23CC4CC(CC(C4)C2)C3)N2CCOCC2)CC1`, 11.7%; that for `CCCNC(=O)OC[C@@H]1O[C@H](c2ccccc2)C=C[C@@H]1Oc1ccc(OC)cc1`, -29.7% [at 11.4 µM].
Still for that read-out and setting: the result for `O=C(O)C1CCCN1C(=O)OCc1ccccc1` (configuration not stated) reads -14.5%.
`CC12c3ccccc3C(c3ccccc31)C1C(=O)N(Cc3cccnc3)C(=O)C12` (configuration not stated): the AC50 is 11.2 µM (active).
As to `CCn1nccc1C(=O)Nc1nc2ccccc2n1CCN1CCCCC1`, the “activity, negative = inhibition” value was -9.2%.
Turning to `CN(C)c1cc(=O)n2c(n1)SCCC2`, the “activity, negative = inhibition” value is -4.22%.
On the same count and under the same terms, next, `Cc1ccc(NC(=O)CCSc2nnc3ccccn23)cc1`: 15.1%; `COc1cccc2c1C(=O)c1c(O)c3c(c(O)c1C2=O)C[C@@](O)(C(=O)CO)C[C@H]3O[C@H]1C[C@@H](N)[C@H](O)[C@@H](C)O1.[W]`: 3.88% [at 11.4 µM]; `O=C(CSc1c[nH]c2ccccc12)N1CCOCC1`: 14.4%.
The same measure, in the same setting: the result for `O=C(O)CCC(=O)c1ccc2ccc3cccc4ccc1c2c34` reads 4.8% [at 11.4 µM].
For `CCCCNc1c(C(=O)OCC)c(C)nc2c1cnn2CC`, the activity, negative = inhibition was -25.5% [at 25.6 µM].
Consider `Cn1c(=O)c2c(nc(N/N=C\c3ccccc3C(=O)O)n2C)n(C)c1=O`, for which the activity, negative = inhibition is 7.56% [at 11.4 µM].
Take `Cc1cc(NC(=O)CSc2nc3ccsc3c(=O)n2CCCCC(=O)O)no1`: the “activity, negative = inhibition” value was -13.1%.
`COc1ccc(C(=O)N2CCC3(CCCN(C)C3)CC2)cc1`: the “activity, negative = inhibition” value was -17.7%.
For the compound `O=c1[nH]c2cc(Cl)ccc2c(O)c1-c1ccc(Oc2ccccc2)cc1`, the half-maximal activity concentration (AC50) was 12.6 µM (active).
For `CC(=O)Nc1c(S(=O)(=O)c2ccccc2)c2nc3ccccc3nc2n1Cc1ccccc1`, the AC50 is 8.91 µM (active).
In the case of `Cc1nn(C(C)C(=O)N2CCc3ccccc32)c(C)c1[N+](=O)[O-]` (configuration not stated), the AC50 (as a rule, the concentration giving half of the maximal activity seen) was 11.2 µM (active).
Still for that read-out and setting: next, `Cc1cc(NC(=O)CSc2nc3ccccc3c(=O)n2CCCC(=O)NCc2ccco2)n[nH]1`: 4.47 µM (active).
As to `O=C(N/N=C/c1cccnc1)c1ccc([N+](=O)[O-])cc1`, the “activity, negative = inhibition” value is 8.44%.
With `CC1(C)OC(=O)C(=CNc2cccc(O)c2)C(=O)O1`, the “activity, negative = inhibition” value was 27.7%.
Consider `COc1ccccc1CNc1ncnc2ccc(-c3cccnc3)cc12`, for which the activity, negative = inhibition is 6.62% [at 2.29 µM].
Regarding `Cc1ccc(C)c(Cn2c(C(=O)OC(C)C)cc3c2ccn3C)c1`, the AC50 is 8.91 µM (active).
As for `N/N=C1/CC(=O)NC(=O)N1`, the activity, negative = inhibition was 28.1% [at 11.4 µM].
For the compound `CNC(=S)NNC(=O)COc1ccccc1C`, the “activity, negative = inhibition” value is 32.9%.
Turning to `Cc1cc(Oc2ccc(-c3ccccc3)cc2)nc(N2CCOCC2)n1`, the AC50 was 3.98 µM (active).
Regarding `Fc1cccc(/C=N\N=C/c2cccc(F)c2)c1`, the “activity, negative = inhibition” value was -17.3%.
Regarding `O=C(C[C@@H]1C=Cc2ccccc2N1C(=O)c1ccccc1)c1ccccc1`, the AC50 is 2.51 µM (active).
In the case of `Cc1o[nH]c(=O)c1CC[C@H](N)C(=O)O`, the AC50 was 10 µM (active).
Consider `CN(c1ccccc1)c1nc(-n2ccnc2)nc(-n2ccnc2)n1`, for which the AC50 was 0.282 µM (active).
As for `CCCC/C=C/C(NC(=O)c1cccs1)c1ccccc1` (configuration not stated), the AC50 was 0.316 µM (active).
Consider `Cc1ccc(NC(=O)CCC(=O)NNC(=O)c2cccs2)c(C)c1`, for which the “activity, negative = inhibition” value is -27.1%.
Same read-out and setting: the result for `CN(C)Cc1ccccc1-c1nccc(N(C)Cc2ccco2)n1` reads -2.53% [at 2.29 µM]; that for `CN=C(N)/N=C(\N)Nc1cc2ccccc2c2ccccc12`, -14.6% [at 11.4 µM].
Turning to `Cc1cc(C(C)(C)C)c(OCCCN2CCOCC2)c(C(C)(C)C)c1`, the activity, negative = inhibition is -0.273% [at 11.4 µM].
Turning to `CC1CCN(S(=O)(=O)c2ccc3c(c2)C(=NO)c2cc(S(=O)(=O)N4CCC(C)CC4)ccc2-3)CC1`, the AC50 was 3.98 µM (active).
Still for that read-out and setting: next, `O=Nc1c(O)n(Cc2ccc(Cl)c(Cl)c2)c2ccccc12`: 5.62 µM (active).
With `COCCn1c(=O)c(-c2cccc(C#N)c2)nc2cnc(OCc3ccccc3)nc21`, the AC50 was 10 µM (active).
